# Experimental data: the supplement of paper PMC12636033
# ± gives the standard deviation of the averaged measurements. Whole data set: some 33,000 sequences, median “E-score (rank enrichment, -0.5 to 0.5)” near -0.0068, cut for the highest 2% near 0.24. The list comes from a sample in which the highest values are over-represented; it also holds similar and randomly drawn sequences.
# Tested on: muMax20 (Max(13-93) K31hArg/K57hArg, M65Nle)
# Assay: PBM 8-mer E-score (E-score (rank enrichment, -0.5 to 0.5)); higher = stronger preferential binding
# Procedure: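 Protein binding microarray (universal PBM chip covering all 10-mers in fixed probe flanks) with chemically synthesized human Max(13-93) bHLH-LZ analogs (not full-length Max) bearing noncanonical residues (hArg, Tha, Aib, Nle at 65) and aromatic Cys staples. Read-out per 8-mer (and its reverse complement): E-score (rank-based enrichment, -0.5 to 0.5) and Z-score of median probe intensity.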
row,Sequence,PBM 8-mer E-score
1,TACTGTGA,0.0496 ± 0.099
2,TCCCGACA,-0.0715 ± 0.11
3,AACATGGA,0.135 ± 0.0038
4,CCGTGGAG,-0.131 ± 0.092
5,AACGAACG,0.0291 ± 0.073
6,CTGTTTAC,0.106 ± 0.041
7,AATTGGGA,0.239 ± 0.021
8,AACGAGGT,-0.0494 ± 0.052
9,ACTGCAAA,0.0247 ± 0.1
10,AGTATAAC,0.097 ± 0.009
11,ACATGTTA,0.241 ± 0.085
12,TGTATAAA,0.207 ± 0.0065
13,GGGGTACC,-0.196 ± 0.038
14,CATGCATG,0.3719 ± 0.0024
15,GTAAAACA,0.108 ± 0.0083
16,ACCGATCC,-0.277 ± 0.0028
17,TACGGCTA,-0.0274 ± 0.029
18,ATGATTAC,0.149 ± 0.044
19,TAGTACTA,0.0405 ± 0.17
20,CAATGTGA,0.148 ± 0.0073
21,AATGCTGA,0.088 ± 0.064
22,ATCCTAGG,-0.193 ± 0.037
23,ACATACGA,0.239 ± 0.035
24,TCGTGTAA,0.13 ± 0.07
25,CAGATCAA,-0.0923 ± 0.011

row,Sequence,PBM 8-mer E-score
1,TATGTTGA,0.238 ± 0.044
2,GTATAGTA,0.227 ± 0.0046
3,AAAAGACC,0.0838 ± 0.031
4,CCTAGTAC,0.0875 ± 0.082
5,GAGTCACC,-0.0777 ± 0.02
6,AATTCTTA,0.0618 ± 0.12
7,CGTCTACA,-0.0683 ± 0.077
8,ATGGCATG,0.0857 ± 0.18
9,ATCAGAGG,-0.121 ± 0.076
10,CTGTGATA,-0.0301 ± 0.17
11,CATTATTC,0.104 ± 0.032
12,GAATCACA,-0.0241 ± 0.022
13,CAAAGACA,0.129 ± 0.0062
14,GGAAAAAA,0.136 ± 0.12
15,GTTACCTA,0.0231 ± 0.039
16,ACATGGCG,0.175 ± 0.045
17,AAGATACA,0.316 ± 0.024
18,CCACATGC,0.217 ± 0.057
19,ATAGCAAT,0.1707 ± 0.0013
20,ATTATTTG,0.212 ± 0.051
21,AGGGGGCA,-0.0171 ± 0.019
22,CCGTGCAA,-0.0343 ± 0.018
23,ATAAGAAT,0.165 ± 0.04
24,ATAAGGAT,0.246 ± 0.039
25,CATATTAA,0.297 ± 0.012

row,Sequence,PBM 8-mer E-score
1,AATACTAC,0.197 ± 0.038
2,AAATTATG,0.211 ± 0.015
3,ACAGAGCC,-0.0681 ± 0.01
4,GTATTACA,0.3133 ± 0.0018
5,AAACGGCC,0.294 ± 0.093
6,GGTTACAC,0.151 ± 0.076
7,GAGGATAA,0.0253 ± 0.093
8,AAACGGAA,-0.0336 ± 0.073
9,GCGGTTGA,-0.134 ± 0.11
10,AGGTGATG,-0.00343 ± 0.027
11,TTATTGAA,0.3 ± 0.045
12,GGTTTATA,0.051 ± 0.032
13,CAGTCACC,-0.064 ± 0.14
14,AAGATGAG,-0.0108 ± 0.035
15,GTCCTAAA,0.0453 ± 0.11
16,GGGTGTTA,0.0328 ± 0.0072
17,ATAAAGCG,0.0396 ± 0.047
18,ATGAATAC,0.248 ± 0.057
19,AAAGTAGA,0.0577 ± 0.0065
20,GGAAGTAA,0.207 ± 0.022
21,CGTACACG,0.212 ± 0.059
22,AAAAGATG,0.263 ± 0.086
23,AAGTGATC,0.074 ± 0.034
24,ATGCATTA,0.28 ± 0.079
25,AATTACGC,0.0652 ± 0.043

row,Sequence,PBM 8-mer E-score
1,ACTCCTAT,0.0559 ± 0.1
2,AAGAGCTA,0.12 ± 0.045
3,CATCTATA,0.278 ± 0.013
4,CCTCCTAA,0.0365 ± 0.0066
5,ATAGTAAA,0.262 ± 0.012
6,GGTAAGGA,-0.00502 ± 0.057
7,AAAATATA,0.21 ± 0.055
8,CTATAGTA,0.109 ± 0.0064
9,CTACTATA,0.249 ± 0.062
10,ATCATACA,0.28 ± 0.069
11,GACATATC,0.135 ± 0.032
12,AACGGCCT,0.269 ± 0.11
13,GTGTTATA,0.2767 ± 0.0021
14,TAAAAGTA,0.189 ± 0.074
15,AGTGTGAG,0.163 ± 0.14
16,CTAGTAAC,0.196 ± 0.0053
17,TCGAGGAA,-0.0274 ± 0.069
18,CACATGCG,0.172 ± 0.11
19,CGTTATAA,0.133 ± 0.02
20,GATAAACA,0.136 ± 0.05
21,GAGATACA,-0.0288 ± 0.04
22,AGAAACAC,0.00585 ± 0.032
23,GTCCGATA,-0.0402 ± 0.11
24,ACCTATAA,0.0216 ± 0.083
25,CCGGATAA,-0.0458 ± 0.13

row,Sequence,PBM 8-mer E-score
1,CCCGCCCA,0.317 ± 0.073
2,CGAGCACC,-0.226 ± 0.0053
3,ACGTGAAC,0.0624 ± 0.078
4,AAAAGCTG,0.271 ± 0.081
5,ACCGGAGC,-0.286 ± 0.0054
6,AAACCCAT,0.0906 ± 0.057
7,ACGCACGA,0.0808 ± 0.025
8,ATTAATCA,0.2533 ± 0.00043
9,AAGTGTAA,-0.0103 ± 0.021
10,CCCGCCCC,0.273 ± 0.057
11,ATACGATA,0.244 ± 0.053
12,GAATATTA,0.137 ± 0.083
13,CATGCGTA,0.259 ± 0.15
14,GTTATAAA,0.239 ± 0.037
15,CTCTACCC,0.0459 ± 0.077
16,ATATGTGG,0.261 ± 0.098
17,CTCAGGAG,-0.162 ± 0.071
18,AATACTAA,0.158 ± 0.052
19,GTATTAGA,0.213 ± 0.0064
20,TATGTGCA,0.175 ± 0.068
21,ATTTATTC,0.241 ± 0.046
22,ACGCGGGG,0.0227 ± 0.021
23,TACGTAGA,0.0117 ± 0.044
24,ATAATTTA,0.244 ± 0.038
25,AAATATTA,0.27 ± 0.028

row,Sequence,PBM 8-mer E-score
1,AATGATGT,0.0444 ± 0.087
2,ATGTATTC,0.107 ± 0.074
3,CAACAGAG,-0.088 ± 0.056
4,ACACTTCT,-0.0487 ± 0.018
5,CATGGTCC,-0.136 ± 0.14
6,AGTTACCC,-0.029 ± 0.015
7,CATTACAA,0.184 ± 0.097
8,ACATACAC,0.165 ± 0.057
9,TCTAGCCA,-0.0192 ± 0.021
10,AAGCAAAT,0.172 ± 0.025
11,AGTAATCA,0.109 ± 0.12
12,AACGCGTA,0.0549 ± 0.11
13,TATGCCCA,-0.151 ± 0.043
14,TACAAAAA,0.285 ± 0.024
15,AATGTTGG,0.0876 ± 0.073
16,TGAGAACA,0.115 ± 0.095
17,ATATATTA,0.225 ± 0.056
18,ATTTGATA,0.176 ± 0.046
19,AGGTTAGG,0.0305 ± 0.073
20,ACCACATA,0.0727 ± 0.0036
21,TCACTCCA,-0.0737 ± 0.21
22,TGGCGGAA,-0.0751 ± 0.029
23,CCTTATTC,-0.029 ± 0.059
24,CGTCGGGC,-0.152 ± 0.008
25,CTTGTATA,0.136 ± 0.16

row,Sequence,PBM 8-mer E-score
1,GTGGAAAC,0.119 ± 0.033
2,TCGTGAAA,0.0589 ± 0.081
3,AATAACCA,0.076 ± 0.0086
4,GCATTAAC,0.0389 ± 0.091
5,GCACATGC,0.166 ± 0.06
6,GACACATA,0.139 ± 0.071
7,AATTGGGT,0.181 ± 0.051
8,ATTCGCTA,0.0997 ± 0.028
9,ACGTGAAT,0.235 ± 0.083
10,ATCCTCAT,-0.11 ± 0.076
11,GCCCACCA,-0.032 ± 0.095
12,GTGCTAGA,0.0749 ± 0.058
13,AGCGTGGA,0.045 ± 0.011
14,ACGTGGTG,0.336 ± 0.015
15,ACTATATG,0.191 ± 0.089
16,ATCGTAAG,0.00053 ± 0.19
17,ATGGTCGG,0.12 ± 0.014
18,GGTCCAAC,-0.234 ± 0.16
19,ACGTGGTC,0.213 ± 0.093
20,CTAAAGTA,0.00517 ± 0.053
21,CACTATAA,0.0282 ± 0.15
22,ATAGGACC,-0.0994 ± 0.04
23,TACTATAA,0.284 ± 0.021
24,CCCGTGAG,-0.289 ± 0.015
